LDHA block: inhibitors of human lactate dehydrogenase A; P00338; purified LDHA, NADH/diaphorase-resazurin fluorescence; stronger effect = lower value; activity change, % (values are at about 110 or 230 µM); 480,000 compounds, 0.15% hits; in the data active = activity change below about -30%; inconclusive = mostly about -25% to -30%;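 also: plate controls were DMSO wells for no effect and wells without enzyme for full effect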
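LDH5 2 nM; NADH 0.06 mM, pyruvate 0.2 mM; 200 mM Tris pH 7.4, EDTA, Tween-20; 5 min RT. Detection: diaphorase 0.133 mg/mL + resazurin 37 µM, fluorescence ex540/em590 at 0 and 20 min; normalized to enzyme-free and DMSO wells.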
ALOX12 inh: inhibitors of human 12S-lipoxygenase ALOX12; Potency, µM (top dose mostly 108 µM), for the others: at the highest dose activity change, negative = inhibition, hits mostly inhibitors; P18054; 580,000 compounds, 1.1% hits; purified 12hLO, xylenol orange hydroperoxide absorbance; active = well fitted inhibition curve with a large enough effect; inconclusive = small, poorly fitted or top-dose-only effect, or another doubt; inactive = no such curve, though single readings can be large or run the other way; also: potency is read from the fitted curve at half-maximal effect; % is scaled to controls: 0 for no effect and ±100 for the full control effect
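Hydroperoxide product was detected by ferrous iron/xylenol orange as the 573 to 405 nm absorbance ratio. Arachidonic acid at 40 uM (final) was turned over for 30 min at room temperature by 150 nM human 12hLO, pH 7.0 Hepes buffer, after 15 min compound preincubation.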
KCNH2 WT inh: inhibitors of human wildtype KCNH2 potassium channel | Q12809 | U2OS, BacMam KCNH2, thallium flux FluxOr; stronger effect = lower value | activity change, % at 1.84 µM | 340,000 compounds, 0.37% hits | AID 720551;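 active = maximum activity change below -70%; inconclusive = maximum activity change between -70% and -50%; inactive = maximum activity change above -50%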; also: % is scaled to controls: 0 for no effect and ±100 for the full control effect
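U2OS cells transduced with wild-type KCNH2 virus are loaded with FluxOr dye for 45 min, and thallium flux is measured in kinetic reads before and after stimulation buffer. Rate constants are normalized to DMSO controls.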
Chronic BCR inh: blocks chronic active B-cell receptor signaling; ABC-DLBCL IkBa-CBG/CBR reporter, luminescence ratio, 4 h; Potency, µM (series often up to 46.1 µM), for inactives: at the top dose activity change, negative = inhibition, actives largely listed as inhibitors; 340,000 compounds, 0.05% hits; AID 493014; active = well fitted inhibition curve with a large enough effect in the signal ratio, with a control signal flat, not every such curve was filed as active; inconclusive = small, poorly fitted or top-dose-only effect, or effect the other way, or a change in a side signal; the % refers to the signal ratio;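 also: potency is read from the fitted curve at half-maximal effect; plate controls were basal doxycycline-induced cells for no effect and cells given 10 µM MG132 for full effect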
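Concentration-response series (up to 46 uM) were applied to TMD8 dual-reporter cells for 4 h at 37C with doxycycline. Green/red ratio, after filter-overlap correction, defined %Activity; red signal alone was normalised to basal cells and zero luminescence.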
ClpP mod: qHTS Assay for Activators of ClpP. 340,000 compounds, 1.9% hits. AID 651965, 2013. Potency, µM (series often up to 57.5 µM), without a hit: at the top dose activity change, negative = active. purified B. subtilis ClpP, FRET peptide cleavage, 20 min. ATP-dependent Clp protease proteolytic subunit (Bacillus subtilis (strain 168)), P80244; active = well fitted falling curve with a large enough effect; inconclusive = small, poorly fitted or top-dose-only effect; inactive = no such curve, though single readings can be large or run the other way; also: potency is read from the fitted curve at half-maximal effect; the source files actives as falling curves though it sought activators and does not explain the sign; nearly all actives have a fitted effect of over 65% in size
Target sequence (P80244 whole entry, looked up): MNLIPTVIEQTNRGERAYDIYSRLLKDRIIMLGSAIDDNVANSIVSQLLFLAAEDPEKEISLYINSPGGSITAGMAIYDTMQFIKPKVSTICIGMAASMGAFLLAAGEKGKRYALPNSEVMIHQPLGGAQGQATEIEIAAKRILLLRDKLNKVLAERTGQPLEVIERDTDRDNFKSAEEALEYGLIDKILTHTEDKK
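ClpP 10 microg/mL final, pH 8 Tris/KCl buffer with BSA, glycerol, Tween-20; compound pinned in; FRET-FV substrate; RT 20 min; Ex320/Em430; ΔFRET vs ADEP 5.8 microM, DMSO, no enzyme.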
KCNH2 3.1 block: KCNH2 3.1 (human) potassium channel inhibition; U2OS KCNH2 3.1, thallium flux FluxOr; stronger effect = lower value; activity change, % (tested at about 1.8 µM); AID 720553; 340,000 compounds, 0.95% hits;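 active = maximum activity change below -70%; inconclusive = maximum activity change from -70% to -50%; inactive = maximum activity change above -50%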;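 also: thallium influx rate constant from kinetic fluorescence after stimulation buffer; % is scaled to controls: 0 for no effect and ±100 for the full control effect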
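We transduce U2OS cells with the mutant 3.1 virus, culture them overnight, load FluxOr with Red40 quencher for 45 min, then add stimulation buffer and read kinetically for 2 min to derive a normalized rate constant.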
* hit, by the source's call; ? = inconclusive; . = no result given; [ ] = dose if it differs, or a comment. In the library only some 3% were active in any assay of this set; here they are far more common.

SMILES	LDHA block	ALOX12 inh	KCNH2 WT inh	Chronic BCR inh	ClpP mod	KCNH2 3.1 block
COc1ccc(NC(=O)CN2CCN(CC(=O)Nc3ccc(F)cc3F)CC2)cc1	-7	0%	-120*	?	.	-117*
CC(C)Oc1ccc(C(CC(=O)O)NC(=O)c2ccc(Cl)cc2)cc1 (stereo not given)	-2	-25%	.	.	.	.
Cc1ccccc1OCc1nnc(SCC(=O)Nc2ccc3c(c2)oc2ccccc23)n1C	-3	-18%	-1	?	14µM*	-3
Cc1ccccc1CN1c2ccccc2-c2nc(SCC(=O)NCc3ccccc3)ncc2S1(=O)=O	-7	?	.	.	32µM*	.
COc1cc2cc(CN(Cc3nnnn3C3CCCC3)C3CCCC3)c(=O)[nH]c2cc1OC	.	.	.	0%	.	.
O=C(c1cc(=O)[nH]c2ccccc12)N1CCN(S(=O)(=O)c2ccc(Cl)cc2)CC1	2	-26%	-115*	0%	-26%	-9
O=C1CC(c2ccc(O)c(O)c2)Oc2cc(O)cc(O)c21 (stereo not given)	1	6.3µM*	-12	?	-15%	-2
COc1ccc2[nH]c(=O)c(CNc3ccccc3)cc2c1	16	?	3	?	16µM*	-2
Cn1c(CCNC(=O)c2ccccc2F)nnc1SCC(=O)N1CCOCC1	3	2%	.	.	.	.
Clc1cccc(Cl)c1CO/N=C/c1c(-c2ccccc2)nc2n1CCS2	0	0%	0	20%	25µM*	19
O=c1cc(C(F)(F)F)c2ccc(OS(=O)(=O)c3ccc4c(c3)CCC4)cc2o1	4	?	.	.	.	.
c1ccc(CN2CCN(c3ncnc4scc(-c5ccccc5)c34)CC2)cc1	-1	64%	.	.	.	.
CCCc1nc(NC2CCCCC2)c(C#N)c2c1COC(C)(C)C2	3	7%	6	-1%	35µM*	9
Cc1cc(C)nc(/N=c2/ssnc2Cl)c1	-5	8.9µM*	-19	8%	-1%	-12
CCCn1c(CCC(=O)O)ccc1-c1cccs1	-6	?	10	2%	25µM*	16
CC(=O)N1N=C2c3ccccc3CCC2C1c1cccs1 (stereo not given)	0	9%	1	-9%	-1%	-7
CCOC(=O)c1c(N2CCN(c3ccccc3)CC2)cc(C)nc1C	?	?	-48	-8%	-1%	-97*
O=C(CN(c1ccc(Cl)c(Cl)c1)S(=O)(=O)c1ccccc1)N1CCCCCC1	11	4%	.	.	.	.
Cc1ccc(/C=C2/SC(=S)N(CCCC(=O)Nc3cc([N+](=O)[O-])ccc3O)C2=O)cc1	-2	147%	10	?	-1%	-83*
COCCn1c(-c2ccccc2Cl)nc2c(c(=O)c3ccccc3n2C)c1=O	-5	-17%	1	?	18µM*	-5
CCOc1ccc(C2/C(=C(/O)c3ccc(OC)cc3)C(=O)C(=O)N2c2cc(C)on2)cc1OC (stereo not given)	-4	?	5	-8%	0%	7
CN(c1ccc(OCC(=O)N2CCCC2)cc1)S(=O)(=O)c1ccc(Cl)cc1	-4	16%	-133*	7%	-5%	11
CN1CCN(C(=S)c2cn(Cc3ccccc3)c3ccccc23)CC1	-1	-11%	28	7%	2%	18
COc1ccc(-c2cc(=O)n(-c3ccc([N+](=O)[O-])cc3)[nH]2)cc1	-5	?	-5	?	28µM*	-4
COc1ccccc1-c1n[nH]c(=S)n1N	-9	14µM*	-9	-10%	-4%	6
SMILES	LDHA block	ALOX12 inh	KCNH2 WT inh	Chronic BCR inh	ClpP mod	KCNH2 3.1 block
C=CCOc1cccc(CNCCCN2CCOCC2)c1	-2	3%	0	-6%	14µM*	-8
CCN(c1ccccc1)S(=O)(=O)c1ccc(OC)c(NC(=O)c2n[nH]c(=O)c3ccccc23)c1	1	8%	.	.	.	.
COc1ccc(-c2ocnc2C(=O)Nc2c(C)cccc2C)cc1	10	?	.	.	.	.
NC(=O)c1c(NC(=S)Nc2ccccc2)sc2c1CCCC2	-2	35µM*	-7	?	.	32
O=S1(=O)CC(N2CCN(Cc3ccccc3F)CC2)CN1Cc1cn(Cc2ccc(C(F)(F)F)cc2)nn1 (stereo not given)	4	40µM*	.	.	2%	.
O=C(Nc1nc(-c2ccc3c(c2)OCCO3)cs1)c1ccc(Br)o1	-1	-28%	-11	.	-4%	-74*

Compound activity deposited in PubChem BioAssay by National Center for Advancing Translational Sciences (NCATS).
